# Measured values: ChEMBL document CHEMBL1961873, “Compounds: GSK PKIS; Assays: Nanosyn kinase panel” (2012)
# Several values for one entry are separate records, joined by “and”; a condition that tells them apart may be missing. Identical values can stand only once.
# Legend:
# [1] = molecular target: Serine/threonine-protein kinase MARK2 (Homo sapiens) (UniProt Q7KZI7); conditions: at 1 µM
# [2] = molecular target: PAS domain-containing serine/threonine-protein kinase (Homo sapiens) (UniProt Q96RG2); conditions: at 0.1 µM
# [3] = molecular target: PAS domain-containing serine/threonine-protein kinase (Homo sapiens) (UniProt Q96RG2); conditions: at 1 µM
# [4] = molecular target: Phosphorylase b kinase gamma catalytic chain, skeletal muscle/heart isoform (Homo sapiens) (UniProt Q16816); conditions: at 0.1 µM
# [5] = molecular target: Phosphorylase b kinase gamma catalytic chain, skeletal muscle/heart isoform (Homo sapiens) (UniProt Q16816); conditions: at 1 µM
# [6] = molecular target: T1, Phosphorylase b kinase gamma catalytic chain, liver/testis isoform (Homo sapiens) (UniProt P15735); conditions: at 0.1 µM
# T1 sequence (whole entry): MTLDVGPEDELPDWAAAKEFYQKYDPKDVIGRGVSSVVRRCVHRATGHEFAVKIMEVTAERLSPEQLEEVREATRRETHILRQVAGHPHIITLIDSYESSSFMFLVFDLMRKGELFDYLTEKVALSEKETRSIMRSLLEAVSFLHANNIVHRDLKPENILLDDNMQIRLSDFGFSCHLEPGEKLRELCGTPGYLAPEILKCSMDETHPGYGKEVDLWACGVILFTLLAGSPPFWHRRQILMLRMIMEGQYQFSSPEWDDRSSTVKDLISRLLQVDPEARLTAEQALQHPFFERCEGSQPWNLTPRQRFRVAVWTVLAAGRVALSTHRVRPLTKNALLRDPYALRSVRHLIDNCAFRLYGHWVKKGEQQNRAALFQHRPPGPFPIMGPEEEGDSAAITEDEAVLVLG
# [7] = molecular target: T1, Phosphorylase b kinase gamma catalytic chain, liver/testis isoform (Homo sapiens); conditions: at 1 µM
# [8] = molecular target: Serine/threonine-protein kinase pim-1 (Homo sapiens) (UniProt P11309); conditions: at 0.1 µM
# [9] = molecular target: Serine/threonine-protein kinase pim-1 (Homo sapiens) (UniProt P11309); conditions: at 1 µM
# [10] = molecular target: Serine/threonine-protein kinase pim-2 (Homo sapiens) (UniProt Q9P1W9); conditions: at 0.1 µM;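 also: reported value is the mean percent inhibition of PIM2, measured in the GSK PKIS kinase inhibitor set screen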
# Serine/threonine-protein kinase pim-2 (Homo sapiens), sequence (Q9P1W9 whole entry, looked up): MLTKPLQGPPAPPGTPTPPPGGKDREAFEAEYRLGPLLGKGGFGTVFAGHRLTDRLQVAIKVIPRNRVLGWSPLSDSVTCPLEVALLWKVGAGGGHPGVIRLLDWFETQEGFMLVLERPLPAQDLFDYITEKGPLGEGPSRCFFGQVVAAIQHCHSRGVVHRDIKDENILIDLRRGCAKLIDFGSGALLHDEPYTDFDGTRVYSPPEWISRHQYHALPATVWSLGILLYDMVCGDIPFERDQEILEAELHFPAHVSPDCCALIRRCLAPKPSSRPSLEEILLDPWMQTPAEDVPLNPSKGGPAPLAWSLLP
# Serine/threonine-protein kinase pim-1 (Homo sapiens), sequence (P11309 whole entry, looked up): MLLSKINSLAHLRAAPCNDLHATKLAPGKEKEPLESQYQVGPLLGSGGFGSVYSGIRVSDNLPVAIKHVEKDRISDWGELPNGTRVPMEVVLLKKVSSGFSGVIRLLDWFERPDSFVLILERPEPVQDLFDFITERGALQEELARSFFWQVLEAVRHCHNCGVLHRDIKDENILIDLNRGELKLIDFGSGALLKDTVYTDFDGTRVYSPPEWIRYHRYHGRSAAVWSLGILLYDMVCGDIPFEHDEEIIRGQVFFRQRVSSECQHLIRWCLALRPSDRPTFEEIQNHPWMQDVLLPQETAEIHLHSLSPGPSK
# Serine/threonine-protein kinase MARK2 (Homo sapiens), sequence (Q7KZI7 whole entry, the tested form may be a part): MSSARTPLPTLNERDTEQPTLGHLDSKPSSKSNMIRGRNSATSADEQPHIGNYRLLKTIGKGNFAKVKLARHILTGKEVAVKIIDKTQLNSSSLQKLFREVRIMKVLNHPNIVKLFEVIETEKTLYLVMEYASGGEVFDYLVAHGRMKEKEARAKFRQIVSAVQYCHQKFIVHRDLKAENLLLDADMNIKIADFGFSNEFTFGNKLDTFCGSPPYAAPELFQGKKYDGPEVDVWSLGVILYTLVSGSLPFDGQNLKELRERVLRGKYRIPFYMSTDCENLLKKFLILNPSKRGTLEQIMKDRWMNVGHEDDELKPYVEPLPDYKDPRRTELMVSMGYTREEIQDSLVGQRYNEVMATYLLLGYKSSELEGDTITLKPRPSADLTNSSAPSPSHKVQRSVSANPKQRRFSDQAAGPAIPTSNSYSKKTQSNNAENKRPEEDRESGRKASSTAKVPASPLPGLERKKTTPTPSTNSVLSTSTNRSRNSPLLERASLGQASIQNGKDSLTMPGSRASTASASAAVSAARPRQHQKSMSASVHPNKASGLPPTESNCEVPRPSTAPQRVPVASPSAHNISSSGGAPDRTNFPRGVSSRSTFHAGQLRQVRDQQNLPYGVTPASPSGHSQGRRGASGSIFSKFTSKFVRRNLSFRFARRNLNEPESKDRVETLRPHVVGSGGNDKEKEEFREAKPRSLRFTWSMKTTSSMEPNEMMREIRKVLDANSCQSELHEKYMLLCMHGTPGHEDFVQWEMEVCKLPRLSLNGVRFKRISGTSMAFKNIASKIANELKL
# Phosphorylase b kinase gamma catalytic chain, skeletal muscle/heart isoform (Homo sapiens), sequence (Q16816 whole entry, looked up, canonical isoform): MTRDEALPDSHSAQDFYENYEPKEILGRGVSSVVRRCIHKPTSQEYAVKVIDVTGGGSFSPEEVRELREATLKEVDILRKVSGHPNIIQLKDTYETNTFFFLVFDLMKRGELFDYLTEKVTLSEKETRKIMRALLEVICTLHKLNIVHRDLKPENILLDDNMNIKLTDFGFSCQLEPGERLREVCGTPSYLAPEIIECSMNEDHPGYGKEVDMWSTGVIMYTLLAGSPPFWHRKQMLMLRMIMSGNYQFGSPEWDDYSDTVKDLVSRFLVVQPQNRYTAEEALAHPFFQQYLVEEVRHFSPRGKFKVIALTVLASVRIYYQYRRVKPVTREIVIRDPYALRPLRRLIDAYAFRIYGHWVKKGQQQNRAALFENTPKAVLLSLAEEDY
# PAS domain-containing serine/threonine-protein kinase (Homo sapiens), sequence (Q96RG2 whole entry, the tested form may be a part, canonical isoform): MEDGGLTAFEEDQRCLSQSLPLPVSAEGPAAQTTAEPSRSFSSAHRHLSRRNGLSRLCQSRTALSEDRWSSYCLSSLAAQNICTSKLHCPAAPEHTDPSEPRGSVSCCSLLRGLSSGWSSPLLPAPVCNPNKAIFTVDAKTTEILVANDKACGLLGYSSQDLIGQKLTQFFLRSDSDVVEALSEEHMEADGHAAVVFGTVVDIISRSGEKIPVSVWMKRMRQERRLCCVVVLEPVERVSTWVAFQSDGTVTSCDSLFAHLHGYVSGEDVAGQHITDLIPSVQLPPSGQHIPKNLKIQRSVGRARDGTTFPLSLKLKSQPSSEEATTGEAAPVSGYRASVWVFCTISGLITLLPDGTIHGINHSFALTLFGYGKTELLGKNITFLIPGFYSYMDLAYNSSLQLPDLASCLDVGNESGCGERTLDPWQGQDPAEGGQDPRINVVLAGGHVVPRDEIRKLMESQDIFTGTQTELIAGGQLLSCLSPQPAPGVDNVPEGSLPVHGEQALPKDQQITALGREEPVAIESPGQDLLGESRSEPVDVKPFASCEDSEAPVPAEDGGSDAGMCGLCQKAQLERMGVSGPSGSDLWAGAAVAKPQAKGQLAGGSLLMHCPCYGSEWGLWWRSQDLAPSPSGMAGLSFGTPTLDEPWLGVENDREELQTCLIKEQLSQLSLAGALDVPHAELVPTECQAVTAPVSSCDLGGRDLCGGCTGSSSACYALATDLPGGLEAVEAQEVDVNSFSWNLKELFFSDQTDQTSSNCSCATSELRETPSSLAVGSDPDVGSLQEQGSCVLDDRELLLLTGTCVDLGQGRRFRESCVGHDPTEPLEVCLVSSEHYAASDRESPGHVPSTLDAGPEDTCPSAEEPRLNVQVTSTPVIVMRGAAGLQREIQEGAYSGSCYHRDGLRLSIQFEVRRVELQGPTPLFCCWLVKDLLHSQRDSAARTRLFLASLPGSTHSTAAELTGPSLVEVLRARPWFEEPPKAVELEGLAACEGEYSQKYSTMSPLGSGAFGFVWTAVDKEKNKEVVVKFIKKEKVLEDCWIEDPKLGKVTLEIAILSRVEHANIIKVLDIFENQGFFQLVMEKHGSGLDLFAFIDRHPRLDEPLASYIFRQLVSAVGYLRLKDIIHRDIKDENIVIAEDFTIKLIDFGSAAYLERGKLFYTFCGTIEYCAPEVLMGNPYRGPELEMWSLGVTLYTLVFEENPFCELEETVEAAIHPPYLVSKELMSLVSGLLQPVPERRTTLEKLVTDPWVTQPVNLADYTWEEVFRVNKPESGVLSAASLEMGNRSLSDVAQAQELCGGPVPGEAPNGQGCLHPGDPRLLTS
Structure (SMILES),inhibition [1],inhibition [2],inhibition [3],inhibition [4],inhibition [5],inhibition [6],inhibition [7],inhibition [8],inhibition [9],inhibition [10]
CCN1CCC(C(=O)Nc2n[nH]c3nnc(-c4cccc(F)c4F)cc23)CC1,1.95%,1.35%,0.26%,1.99%,4.68%,-0.86%,-1.05%,-0.82%,0.91%,0.04%
Fc1ccc(Nc2nccc(-c3c(-c4ccc(C(F)(F)F)cc4)nn4ncccc34)n2)cc1F,2.64%,0.46%,-1.14%,-0.56%,1.84%,3.81%,0.35%,1.07%,0.89%,0.92%
COc1cccc(-n2ncc3c(N/N=C/c4ccc(C(=O)NCCN(C)C)cc4)ncnc32)c1,11.9%,0.59%,-0.48%,5.75%,30.5%,3.32%,7.38%,1.53%,8.23%,0.17%
COc1cc(N2CCN(C(C)C)CC2)ccc1Nc1nc(Nc2cccc(F)c2C(=O)O)c2cc[nH]c2n1,3.36%,0.65%,0.52%,8.07%,39.8%,6.18%,19.9%,-0.13%,1.42%,0.01%
CS(=O)(=O)CCNCc1ccc(-c2ccc3ncnc(Nc4ccc(OCc5ccccc5)cc4)c3c2)o1,1.67%,0.96%,0.95%,4.83%,4.75%,4.78%,4.2%,1.47%,1.03%,0.19%
COc1ccccc1-c1cc(/C=C2\C(=O)Nc3ncc(Br)cc32)cc(Br)c1O,2.22%,-1.52%,-3.29%,3.58%,7.04%,4.87%,3.85%,0.14%,3.18%,0.1%
COc1ccc(-c2nn3ncccc3c2-c2ccnc(Nc3ccc(F)c(F)c3)n2)cc1,0.59%,1.16%,1.41%,8.48%,10.2%,4.94%,9.5%,0.43%,0.69%,1.57%
COc1ccc(Nc2ncc(-c3ccccc3)o2)cc1OC,16.8%,0.54%,0.81%,5.28%,28.9%,0.22%,2.01%,1.41%,2.22%,1.11%
Fc1cccc(COc2ccc(Nc3ncncc3C#Cc3ccccc3)cc2Cl)c1,1.05%,0.76%,1.64%,3.8%,5.87%,5.59%,8.15%,0.46%,1.07%,0.52%
N#Cc1cccc(Nc2ncc(-c3ccccc3)o2)c1,-0.47%,0.37%,2.05%,2.95%,12.9%,1.85%,6.04%,0.15%,0.29%,0.1%
CN(C)CCNC(=O)Nc1ccc(N(C)c2ccnc(Nc3ccc(CS(C)(=O)=O)cc3)n2)cc1,7.11%,1.26%,-0.25%,2.14%,4.59%,4.64%,1.59%,1.06%,1.39%,0.27%
Nc1nccc(-c2c(-c3ccc(F)cc3)ncn2C2CCNCC2)n1,1.75% and 0.35%,-0.64% and -0.39%,-0.63% and -0.93%,-0.27% and 1.11%,2.04% and 1.58%,-6.47% and 0.35%,-6.27% and -1.71%,0.29% and -0.7%,7.06% and -0.6%,-0.19% and 0.2%
CNC(=O)c1cncc(/C=C/c2ccccc2C)c1,0.45%,0.44%,0.95%,4.3%,7.61%,6.36%,7.42%,0.05%,2.22%,0.15%
CCS(=O)(=O)c1ccc(OC)c(Nc2ncc(-c3cccc(C(C)=O)c3)o2)c1,-4.12%,0.37%,2.34%,1.7%,10.4%,3.37%,6.45%,0.82%,1.66%,-0.72%
O=C(Nc1n[nH]c2nnc(-c3cccnc3)cc12)C1CC1,1.5%,1.31%,0.02%,0.1%,-0.03%,-1.23%,-1.9%,26.1%,74.5%,4.25%
CS(=O)(=O)CCNCc1ccc(-c2ccc3ncnc(Nc4ccc(OCc5cccc(C(F)(F)F)c5)cc4)c3c2)o1,5.07%,-1.03%,-1.02%,2.44%,4.94%,5.95%,4.97%,1.96%,3.18%,-0.68%

Structure (SMILES),inhibition [1],inhibition [2],inhibition [3],inhibition [4],inhibition [5],inhibition [6],inhibition [7],inhibition [8],inhibition [9],inhibition [10]
CNC(=O)c1ncccc1Nc1nc(Nc2cc3c(cc2OC)CCCN3C(=O)CN(C)C)nc2[nH]ccc12,4.82%,0.42%,-3.51%,5.77%,26.6%,5.37%,3.8%,18.9%,65.9%,1.04%
COc1cccc(Nc2nccc(-c3cnn4ncccc34)n2)c1,21.4%,-0.19%,-1.63%,2.67%,27.6%,4.4%,18.8%,0.85%,6.56%,0.37%
CC1(C)CC(n2cnc(-c3ccc(F)cc3)c2-c2ccnc(N)n2)CC(C)(C)N1,0.44%,-1.3%,-0.73%,3.51%,2.36%,-0.42%,-1.13%,0.93%,1.49%,0.4%
CS(=O)(=O)CCNCc1ccoc1-c1ccc2ncnc(Nc3ccc(OCc4ccccc4)cc3)c2c1,-2.18%,1.27%,0.16%,2.12%,3.12%,0.65%,0.15%,0.23%,-0.94%,0.1%
CC1=C(C(=O)Nc2ccc3[nH]ncc3c2)C(c2ccc(F)cc2)N=C(c2ccc(C(F)(F)F)nc2)N1 (stereo not given),2.79%,-0.13%,-0.98%,0.36%,1.77%,1.74%,-0.23%,0.3%,-0.09%,0.44%
CN(c1ccc(NC(=O)NCCN2CCOCC2)cc1)c1ccnc(Nc2ccc(CS(C)(=O)=O)cc2)n1,2.47%,0.41%,2.08%,2.5%,5.5%,2.91%,6.71%,0.61%,-0.22%,0.04%
CCCNc1cccc(-n2ncc3c(N/N=C/c4ccncc4)ncnc32)c1,4.97%,1.18%,3.05%,2.76%,19.5%,2.56%,7.69%,0.64%,1.01%,1.23%
CS(=O)(=O)Nc1ccc(-c2cc(-c3ccccc3)cc(C(N)=O)c2N)cc1,4.64%,-0.01%,-0.36%,1.44%,4.26%,1.4%,0.02%,0.69%,1.67%,-0.48%
CN1CCC(C(=O)Nc2n[nH]c3nc(-c4ccc(O)cc4)c(Br)cc23)CC1,2.87% and -0.48%,0.12% and 1.36%,1.4% and -0.48%,7.58% and -0.16%,16.1% and 3.32%,4.67% and 1.73%,9.01% and 2.52%,5.3% and 6.07%,34.8% and 33.4%,-0.97% and 1.73%
Nc1ncnc2occ(-c3ccc(NC(=O)Nc4cc(C(F)(F)F)ccc4F)cc3)c12,2.65% and 0.89%,0.79% and 0.18%,0.2% and -0.5%,0.08% and -0.25%,4.52% and 6.47%,2.69% and -2.51%,-1.12% and -5.1%,0.97% and 0.53%,1.19% and 2.46%,0.22% and 0.7%
FC(F)(F)CNc1nccc(-c2cnn3ncccc23)n1,2.13%,1.06%,0.79%,3.02%,6.43%,3.98%,4.36%,0.08%,3.03%,-0.09%
CC(C)c1ccc(-c2cc(-c3c[nH]nc3-c3ccccn3)ccn2)cc1,-0.26%,-0.36%,-1.24%,0.46%,1.25%,-0.69%,-0.76%,0.3%,-0.2%,-0.34%
CNC(=O)c1sc(-n2cnc3cc(OC)c(OC)cc32)cc1OCc1ccccc1C(F)(F)F,1.67%,0.35%,0.79%,4.21%,3.69%,5.8%,5.01%,-0.73%,-0.07%,0.37%
Cc1c2ccc(N(C)c3ccnc(Nc4cccc(S(N)(=O)=O)c4)n3)cc2nn1C,4.84%,0.26%,-1.92%,4.4%,7.27%,4.88%,3.28%,0.43%,1.01%,-3.44%
c1ccc(-c2n[nH]cc2-c2ccnc(-c3ccc(OCCn4ccnc4)cc3)c2)nc1,-0.66%,-0.73%,-0.48%,2.85%,6.86%,-0.35%,3.4%,0.32%,0.45%,0.56%
